5 compounds from PubChem BioAssay AID652029 (The Scripps Research Institute Molecular Screening Center, 2013) can be followed below.

This is one part of the list. Unmarked numbers belong to inactive results. Active and inactive are the calls of the source.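 Rule for the calls: active = inhibition of LYPLA2 enzyme probe labeling above about 50% (limit read from the data); inactive = inhibition below that limit.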

The target of this assay is Acyl-protein thioesterase 2 (Homo sapiens) (UniProt O95372). Kind of assay: LYPLA2 inhibitors in proteome, late-stage follow-up, gel-based competitive ABPP, fluorescence, assay provider (AID 652029).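 Note: loss of FP-Rh probe labeling of the LYPLA2 gel band measured as band density; 0% = DMSO only control band and 100% = blank gel background.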 The note with it: rhLYPLA2 in mouse brain proteome, gel ABPP FP-Rh; at 20 µM; active compounds read high.
Acyl-protein thioesterase 2 (Homo sapiens), sequence (O95372 whole entry, looked up): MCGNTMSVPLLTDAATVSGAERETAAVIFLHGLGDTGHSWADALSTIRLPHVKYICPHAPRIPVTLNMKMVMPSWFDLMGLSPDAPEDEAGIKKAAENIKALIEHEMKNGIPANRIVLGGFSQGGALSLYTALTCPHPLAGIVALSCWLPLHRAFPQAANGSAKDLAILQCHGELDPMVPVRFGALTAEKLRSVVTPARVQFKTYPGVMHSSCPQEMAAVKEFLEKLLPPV
With `CC(=O)c1ccc(N2CCN(C(=O)C3CCN(S(=O)(=O)c4ccc5c(c4)CC(C)N5C(=O)C4CC4)CC3)CC2)cc1` (stereo not given), the inhibition (usually how much of the control response was suppressed) was 70% (active). Then `O=C1C2CCCN2C(=O)N1CCCCN1CCN(c2cccc(C(F)(F)F)c2)CC1` (stereo not given), with 44%. Then `O=C(CCCN1C(=O)c2cccc3cccc(c23)C1=O)N1CCN(Cc2ccc3c(c2)OCO3)CC1`, with 25%. The figure for `CCC(=O)c1ccc(OCC(O)CN2CCN(c3cccc(C(F)(F)F)c3)CC2)cc1` (stereo not given) is 18%; for `COc1ccc(N2CCN(C(=O)c3ccc(N4CCCCS4(=O)=O)cc3)CC2)cc1` it is 49%.
